Source: ChEMBL document CHEMBL3988442, “University of Dundee, Small-Polar-MMV Screening Library” (2021)
For some assays here: Measured potencies and affinities stand elsewhere.

How the values were obtained:
Set-up in all cases: scale not given: direction of the effect not stated beside the values
[1] = target: Protein translocase subunit SecA (Escherichia coli (strain K12)) (UniProt P10408); experiment: Assay to Identify E. coli SecA ATPase Inhibitors; type: functional; settings: 30 µM
[2] = target: T1, Ubiquitin-activating enzyme e1, putative (Leishmania donovani (strain BPK282A1)) (UniProt E9BSI1); experiment: Leishmania donovani Ubiquitin Activating Enzyme (LdE1); type: functional; settings: 30 µM
T1 sequence (whole entry): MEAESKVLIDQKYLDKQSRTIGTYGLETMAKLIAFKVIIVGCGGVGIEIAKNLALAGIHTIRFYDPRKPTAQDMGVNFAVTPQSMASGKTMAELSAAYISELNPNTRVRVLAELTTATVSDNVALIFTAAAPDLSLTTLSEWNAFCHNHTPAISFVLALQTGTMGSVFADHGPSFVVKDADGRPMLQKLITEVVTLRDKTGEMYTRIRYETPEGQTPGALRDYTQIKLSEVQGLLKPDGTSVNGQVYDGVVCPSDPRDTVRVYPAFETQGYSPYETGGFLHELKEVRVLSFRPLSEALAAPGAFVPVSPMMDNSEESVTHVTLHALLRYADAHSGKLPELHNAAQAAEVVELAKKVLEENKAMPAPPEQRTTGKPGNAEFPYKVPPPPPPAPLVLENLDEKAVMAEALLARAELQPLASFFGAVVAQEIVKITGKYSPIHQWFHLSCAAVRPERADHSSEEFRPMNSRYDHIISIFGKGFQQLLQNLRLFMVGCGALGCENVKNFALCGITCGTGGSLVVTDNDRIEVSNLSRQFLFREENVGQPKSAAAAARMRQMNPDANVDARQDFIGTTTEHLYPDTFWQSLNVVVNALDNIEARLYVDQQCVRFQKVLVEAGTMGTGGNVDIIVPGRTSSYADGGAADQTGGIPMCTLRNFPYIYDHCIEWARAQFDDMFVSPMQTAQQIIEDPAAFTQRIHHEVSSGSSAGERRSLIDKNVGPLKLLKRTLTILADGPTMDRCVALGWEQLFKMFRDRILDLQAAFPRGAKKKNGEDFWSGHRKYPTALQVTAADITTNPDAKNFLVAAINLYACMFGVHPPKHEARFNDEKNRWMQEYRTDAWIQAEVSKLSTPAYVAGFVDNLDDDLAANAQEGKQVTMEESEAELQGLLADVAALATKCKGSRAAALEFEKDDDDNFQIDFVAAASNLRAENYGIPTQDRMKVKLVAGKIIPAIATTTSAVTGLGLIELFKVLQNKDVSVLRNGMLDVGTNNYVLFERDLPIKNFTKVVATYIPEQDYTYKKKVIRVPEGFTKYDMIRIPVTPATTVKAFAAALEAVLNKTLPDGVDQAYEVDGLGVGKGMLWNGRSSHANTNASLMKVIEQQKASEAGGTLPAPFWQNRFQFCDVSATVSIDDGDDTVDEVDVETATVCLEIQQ

[3] = target: AMP-activated protein kinase, AMPK (Homo sapiens) (UniProt P54646+O43741+P54619+Q9UGJ0+Q9Y478+Q13131+Q9UGI9); experiment: AMP-dependent Kinase enzyme assay. An in vitro enzyme assay that detects ADP turnover that is directly proportional to AMPK activity. This uses naive AMPK that is activated during the assay with MK-8722; type: functional; settings: 30 µM
[4] = target: Sialic acid-binding Ig-like lectin 9 (Homo sapiens) (UniProt Q9Y336); experiment: Hs-Siglec9 ALPHAscreen SOP 20170721; settings: 10 µM
Trypanosoma cruzi = experiment: Trypanosoma cruzi phosphomannomutase and mannose-1-phosphate guanylyltransferase assay; type: functional; settings: 10 µM
[5] = target: T2, Arginase-2, mitochondrial (Homo sapiens) (UniProt P78540); experiment: in vitro enzyme assay to detect the production of urea directly proportional to the activity of Arginase II; type: functional; settings: 33.3 µM; note: in the data most compounds retested in dose-response had high values
T2 sequence (whole entry): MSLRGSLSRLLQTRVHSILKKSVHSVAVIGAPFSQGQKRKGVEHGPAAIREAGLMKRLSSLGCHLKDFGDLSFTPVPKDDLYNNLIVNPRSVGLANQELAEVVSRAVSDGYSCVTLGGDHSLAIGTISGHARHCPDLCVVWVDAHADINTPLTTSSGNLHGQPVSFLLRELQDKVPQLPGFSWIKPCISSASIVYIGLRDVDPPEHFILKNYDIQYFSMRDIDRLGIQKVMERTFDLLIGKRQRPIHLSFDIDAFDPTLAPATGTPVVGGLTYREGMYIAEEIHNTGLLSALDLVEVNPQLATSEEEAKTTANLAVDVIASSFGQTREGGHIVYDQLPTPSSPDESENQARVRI

[6] = target: T3, Proteasome subunit beta (Trypanosoma cruzi) (UniProt O96673); experiment: Trypanosoma cruzi proteasome chymotrypsin-like activity (TcProtChymo) assay.; note: in the data most compounds retested in dose-response had high values; type: functional; settings: 9.37 µM
T3 sequence (whole entry): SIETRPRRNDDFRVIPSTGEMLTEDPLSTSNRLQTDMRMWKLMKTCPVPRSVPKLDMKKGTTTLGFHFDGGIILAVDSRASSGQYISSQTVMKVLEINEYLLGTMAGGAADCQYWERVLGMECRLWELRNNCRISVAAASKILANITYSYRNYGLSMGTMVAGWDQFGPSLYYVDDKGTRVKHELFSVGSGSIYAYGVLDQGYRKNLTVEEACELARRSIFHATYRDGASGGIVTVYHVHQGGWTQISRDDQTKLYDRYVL

Homo sapiens = organism: Homo sapiens; experiment: To identify inhibition of the IFN signalling (Jak-Stat) pathway via expression of an eGFP reporter gene under the control of an IFN-stimulated response element (ISRE) containing MxA promoter.; type: functional; settings: 30 µM
[7] = target: T4, Tyrosyl-tRNA synthetase, putative (Trypanosoma cruzi (strain CL Brener)) (UniProt Q4DSP6); experiment: Trypanosoma cruzi tyrosyl tRNA synthetase (TcYRS) _High Tyrosine SOP; type: functional; settings: 30 µM; note: in the data most compounds retested in dose-response had high values
T4 sequence (whole entry): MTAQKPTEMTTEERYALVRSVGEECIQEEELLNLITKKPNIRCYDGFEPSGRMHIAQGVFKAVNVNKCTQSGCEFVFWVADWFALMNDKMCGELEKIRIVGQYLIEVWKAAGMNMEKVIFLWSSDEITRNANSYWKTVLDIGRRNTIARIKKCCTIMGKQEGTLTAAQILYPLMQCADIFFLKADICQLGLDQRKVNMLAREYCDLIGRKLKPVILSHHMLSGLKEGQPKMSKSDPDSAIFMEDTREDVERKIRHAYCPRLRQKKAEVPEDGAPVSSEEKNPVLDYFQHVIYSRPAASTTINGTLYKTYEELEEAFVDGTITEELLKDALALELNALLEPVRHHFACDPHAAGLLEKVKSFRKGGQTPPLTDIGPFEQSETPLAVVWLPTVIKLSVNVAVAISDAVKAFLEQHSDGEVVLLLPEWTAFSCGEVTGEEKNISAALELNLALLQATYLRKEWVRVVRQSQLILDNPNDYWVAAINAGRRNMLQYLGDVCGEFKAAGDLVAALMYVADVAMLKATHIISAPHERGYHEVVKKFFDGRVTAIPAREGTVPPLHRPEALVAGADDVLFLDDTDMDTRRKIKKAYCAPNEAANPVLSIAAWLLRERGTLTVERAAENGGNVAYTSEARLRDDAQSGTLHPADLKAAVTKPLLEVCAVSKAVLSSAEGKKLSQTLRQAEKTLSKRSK

[8] = target: T4, Tyrosyl-tRNA synthetase, putative (Trypanosoma cruzi (strain CL Brener)); experiment: Trypanosoma cruzi tyrosyl tRNA synthetase (TcYRS) SOP; type: functional; settings: 30 µM
[9] = target: Chromo domain-containing protein 1 (Saccharomyces cerevisiae (strain ATCC 204508 / S288c) (Baker's yeast)) (UniProt P32657); experiment: ScCHD-1 Enzyme Inhibition Assay; type: functional; settings: 30 µM; note: in the data most compounds retested in dose-response had high values
Sequence of Chromo domain-containing protein 1 (Saccharomyces cerevisiae (strain ATCC 204508 / S288c) (Baker's yeast)) (P32657 whole entry, the tested form may be a part): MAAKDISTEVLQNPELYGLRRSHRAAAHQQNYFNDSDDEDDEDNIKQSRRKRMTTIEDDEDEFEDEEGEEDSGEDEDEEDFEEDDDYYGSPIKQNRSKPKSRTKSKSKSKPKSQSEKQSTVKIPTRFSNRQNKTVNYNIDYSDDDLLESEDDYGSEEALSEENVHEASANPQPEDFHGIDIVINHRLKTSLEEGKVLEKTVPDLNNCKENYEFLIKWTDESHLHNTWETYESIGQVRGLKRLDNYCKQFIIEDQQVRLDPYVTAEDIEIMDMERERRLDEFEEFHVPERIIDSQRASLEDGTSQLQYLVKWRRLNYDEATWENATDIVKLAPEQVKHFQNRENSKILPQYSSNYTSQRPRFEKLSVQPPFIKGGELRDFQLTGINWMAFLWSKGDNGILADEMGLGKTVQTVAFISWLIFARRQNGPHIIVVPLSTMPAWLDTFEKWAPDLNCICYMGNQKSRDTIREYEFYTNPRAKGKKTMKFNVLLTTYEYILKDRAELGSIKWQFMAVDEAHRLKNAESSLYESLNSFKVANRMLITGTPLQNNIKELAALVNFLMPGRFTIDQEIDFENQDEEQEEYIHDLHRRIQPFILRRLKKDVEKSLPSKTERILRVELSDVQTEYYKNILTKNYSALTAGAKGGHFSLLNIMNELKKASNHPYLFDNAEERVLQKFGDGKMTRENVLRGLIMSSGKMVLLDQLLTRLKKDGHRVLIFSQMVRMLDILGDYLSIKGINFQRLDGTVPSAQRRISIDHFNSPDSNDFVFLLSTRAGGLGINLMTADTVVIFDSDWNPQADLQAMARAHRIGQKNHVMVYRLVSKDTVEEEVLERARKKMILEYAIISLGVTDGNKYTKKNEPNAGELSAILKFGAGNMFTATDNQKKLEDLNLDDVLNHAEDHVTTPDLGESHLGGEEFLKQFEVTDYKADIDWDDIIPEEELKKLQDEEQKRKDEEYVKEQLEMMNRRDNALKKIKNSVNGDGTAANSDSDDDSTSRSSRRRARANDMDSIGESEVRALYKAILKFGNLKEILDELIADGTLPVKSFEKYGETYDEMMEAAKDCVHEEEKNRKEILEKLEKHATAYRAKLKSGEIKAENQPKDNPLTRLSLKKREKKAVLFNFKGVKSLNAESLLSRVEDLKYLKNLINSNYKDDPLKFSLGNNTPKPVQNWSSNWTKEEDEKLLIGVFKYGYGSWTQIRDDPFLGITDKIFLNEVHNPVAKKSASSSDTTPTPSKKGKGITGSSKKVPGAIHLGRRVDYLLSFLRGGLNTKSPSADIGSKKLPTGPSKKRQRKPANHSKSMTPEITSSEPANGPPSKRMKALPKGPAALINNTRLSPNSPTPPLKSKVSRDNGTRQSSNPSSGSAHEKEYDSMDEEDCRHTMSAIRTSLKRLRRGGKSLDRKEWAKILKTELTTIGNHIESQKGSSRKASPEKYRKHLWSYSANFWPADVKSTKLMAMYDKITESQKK

Sequence of Protein translocase subunit SecA (Escherichia coli (strain K12)) (P10408 whole entry): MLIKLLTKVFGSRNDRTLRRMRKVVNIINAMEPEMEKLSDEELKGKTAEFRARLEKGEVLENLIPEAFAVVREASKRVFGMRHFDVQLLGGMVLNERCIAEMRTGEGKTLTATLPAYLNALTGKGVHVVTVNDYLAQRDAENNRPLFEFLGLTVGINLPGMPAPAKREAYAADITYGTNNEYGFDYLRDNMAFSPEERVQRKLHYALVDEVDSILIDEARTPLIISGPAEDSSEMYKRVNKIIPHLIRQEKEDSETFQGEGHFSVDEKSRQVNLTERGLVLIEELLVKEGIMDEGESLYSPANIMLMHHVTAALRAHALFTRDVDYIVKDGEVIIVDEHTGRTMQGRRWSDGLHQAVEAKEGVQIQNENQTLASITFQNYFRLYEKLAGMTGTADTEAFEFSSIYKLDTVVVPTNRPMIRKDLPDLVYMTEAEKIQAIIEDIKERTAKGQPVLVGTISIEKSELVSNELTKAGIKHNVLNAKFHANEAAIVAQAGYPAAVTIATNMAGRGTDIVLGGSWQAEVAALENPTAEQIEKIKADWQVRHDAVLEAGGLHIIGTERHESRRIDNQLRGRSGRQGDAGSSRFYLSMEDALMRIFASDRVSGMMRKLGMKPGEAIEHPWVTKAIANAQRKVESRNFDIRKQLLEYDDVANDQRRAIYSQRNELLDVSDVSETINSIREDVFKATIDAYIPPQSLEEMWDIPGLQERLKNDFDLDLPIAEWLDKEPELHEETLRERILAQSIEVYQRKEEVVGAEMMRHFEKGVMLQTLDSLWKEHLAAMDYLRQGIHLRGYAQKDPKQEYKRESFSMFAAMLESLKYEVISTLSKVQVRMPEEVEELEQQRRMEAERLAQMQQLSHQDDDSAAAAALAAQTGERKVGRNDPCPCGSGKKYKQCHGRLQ
Sequence of Sialic acid-binding Ig-like lectin 9 (Homo sapiens) (Q9Y336 whole entry): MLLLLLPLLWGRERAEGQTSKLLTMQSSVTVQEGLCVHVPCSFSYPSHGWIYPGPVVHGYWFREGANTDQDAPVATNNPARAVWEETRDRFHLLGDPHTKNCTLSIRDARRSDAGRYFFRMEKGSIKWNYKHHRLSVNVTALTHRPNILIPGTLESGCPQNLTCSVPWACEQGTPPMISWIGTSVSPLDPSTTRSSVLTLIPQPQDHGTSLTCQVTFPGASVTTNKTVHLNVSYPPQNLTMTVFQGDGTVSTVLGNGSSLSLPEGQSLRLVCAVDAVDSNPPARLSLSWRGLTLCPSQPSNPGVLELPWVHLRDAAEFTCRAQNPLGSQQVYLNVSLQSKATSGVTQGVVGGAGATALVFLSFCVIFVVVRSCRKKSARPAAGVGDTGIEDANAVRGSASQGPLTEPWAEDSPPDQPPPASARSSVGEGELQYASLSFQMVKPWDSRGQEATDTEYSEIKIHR

Row | Compound | Percent Effect [1] [%] | Percent Effect [2] [%] | Percent Effect [3] [%] | Percent Effect [4] [%] | Percent Effect (Trypanosoma cruzi) [%] | Percent Effect [5] [%] | Percent Effect [6] [%] | Percent Effect (Homo sapiens) [%] | Percent Effect [7] [%] | Percent Effect [8] [%] | Percent Effect [9] [%]
1 | CC1c2ncc(CNC(=O)C3CC3)n2CCN1Cc1cnn(C)c1 (configuration not stated) | -0.181 | 8 | -3.48 | -1.35 | 6.56 | -55.4 | 13.8 | 5.07 | 3.12 | 12.5 | -7.95
2 | Cc1ccc(C(=O)NCCS(C)(=O)=O)c(=O)[nH]1 | -3.94 | 16.2 | -7.64 | -5.87 | 4.88 | 10.4 | 16.1 | 7.03 | 9.9 | 15.8 | -5.72
3 | Cc1cnc(CN2CCOC(CNc3cccnn3)C2)cn1 (configuration not stated) | 0.476 | -7.79 | -0.781 | 0.564 | -6.74 | 8.54 | 0.676 | 17.9 | 0.971 | -2.44 | -5.93
4 | CC(=O)c1cccc(OCCCC(=O)NCC2CCCN2C)c1 (configuration not stated) | -3.97 | 13.2 | -2.69 | 14.8 | 3.57 | 0 | 11.7 | 6.04 | 10.3 | 21.9 | -9.7
5 | CC(C)c1nn(C)c(N(C)C)c1CNCc1cccc(CN(C)C)c1 | -1.46 | 18.4 | -8.3 | 3.17 | -7.94 | 3.6 | 3.81 | 2.21 | 8.37 | 18.5 | -4.8
6 | COCCNC(=O)Cn1nc(C(C)C)c2cnn(C(C)(C)C)c2c1=O | -2.65 | 5.48 | -1.93 | 5.56 | 3.72 | -1.36 | 17.6 | 15.1 | 8.6 | 15 | -6.24
7 | C[C@H]1C[C@H]2CN(C(=O)c3ccncn3)CC[C@H]2O1 | -6.88 | 2.7 | -0.849 | -1.39 | 2.54 | 2.08 | 12.1 | -0.328 | 6.93 | 1.22 | -3.3
8 | CN(C)Cc1cc(=O)n2c(n1)CN(C(=O)Cc1ccsc1)CCC2 | 0.204 | 2.6 | 0.0483 | -0.795 | 0.492 | 1.38 | 6.49 | -22.4 | 1.07 | 1.24 | -2.76
9 | CSc1cccc(CNC(=O)C2CC(=O)N(CCN(C)C)C2)c1 (configuration not stated) | 0.794 | 5.33 | -10.1 | 4.4 | -2.82 | 1.56 | 15.7 | 9.77 | 4.92 | 13.6 | -3.47
10 | CC(C)c1cc(NC(=O)CN2CCc3c(nc(C(C)C)n3C)C2)on1 | -0.514 | 0 | -3.17 | 8.75 | 2.62 | -4.98 | 17.9 | 12 | 5.83 | 9.76 | -7.27
11 | O=C1COc2c(cccc2C(=O)N2CCCCC2Cn2cccn2)N1 (configuration not stated) | -1.42 | 10.4 | 2.71 | 5.65 | -2.84 | 3.16 | 14.6 | 10.8 | 6.67 | 11.8 | -12.7
12 | O=C(NC[C@H]1OC[C@@H]2CCN(Cc3ccco3)C[C@@H]21)c1ccsc1 | -1.93 | 8.22 | -0.185 | 8.5 | 4.17 | -9.58 | 11.2 | -6.7 | 6.25 | 8.64 | -1.63
13 | Cc1cc(-c2cnc(NC3CCCC3)nc2-c2ccoc2C)on1 | -2.76 | 14.9 | 65.2 | 4.01 | 0.395 | -0.696 | 5.77 | 14.7 | 6.45 | 3.9 | -16
14 | CCc1cccc(N2CCC(NC(=O)c3cc[nH]n3)CC2)c1 | -4.19 | 6.33 | 8.15 | -6.72 | -3.59 | -5.38 | 11.2 | 28.6 | 2.08 | 5.06 | -20.9
15 | Cc1cnn(CCNCCCOc2ccccc2)c1 | 1.02 | -21.1 | -5.54 | 5.86 | 3.27 | 1.08 | 6.85 | -25 | 6.4 | 3.7 | -0.782
16 | Cn1ccc2ccnc(CC3CN(C(=O)C4CCC(F)(F)CC4)C3)c21 | -2.7 | 6.76 | 5.92 | 5.61 | -0.395 | -0.696 | 9.05 | 1.45 | 6.45 | 14.3 | -12.4
17 | Fc1cccnc1OC[C@@]12CCO[C@@H]1CCN(CC1CCOCC1)C2 | -3.83 | 8.11 | -6.9 | 22.7 | 4.01 | -0.744 | 14.3 | 12.2 | 6.45 | 13.6 | -9.09
18 | CSCc1cccc(S(=O)(=O)NCCCn2ccnc2)c1 | -5.68 | -23.4 | -1.48 | 6.2 | 1.67 | -6.9 | 2.16 | 2.79 | 7.53 | 21 | -1.53
19 | CN(Cc1ccc(F)cc1)C(=O)CN1CCCC(Cn2cncn2)C1 (configuration not stated) | -2.63 | 2.53 | 1.84 | 7.47 | 3.49 | 1.52 | -6.8 | -5.05 | 7.39 | 3.8 | -2.65
20 | Cc1nn(CC(=O)N2CCN(c3ccccc3F)CC2)c(C)c1Cl | 0.317 | 15.6 | 4.64 | 2.9 | 1.87 | -24.8 | 25.5 | 9.79 | 4.3 | 23.5 | 1.69
21 | Cc1cc(CN2CCCC2c2c(C)nn(C)c2Cl)no1 (configuration not stated) | -2.25 | 21.1 | -2.49 | -2.11 | 3.46 | 3.24 | 13.4 | 3.96 | 10.3 | 28.4 | -10.3
22 | CNC(=O)C1(c2cnccn2)CCCN1C(=O)c1ccn(C)n1 (configuration not stated) | -5.86 | 6.76 | 3.23 | -2.02 | 0.593 | -1.16 | 1.4 | 7.86 | 4.3 | 74 | -22
